ALDH1A1 inh-1 = ALDH1A1 (human) enzyme inhibition | P00352 | Purified ALDH1A1, NADH fluorescence, propionaldehyde substrate | Potency, µM (doses to about 75.3 µM), hits mostly inhibitors | 220,000 tested, 7.3% active
IMPase cell inh = membrane-permeable compound that blocks inositol monophosphatase; 120,000 tested, under 10 active; inhibition (IP1 accumulation), % at 46.1 µM; AID 901; CHO-M1 cells, IP1 accumulation, HTRF TR-FRET ratio; P97697; active = well fitted curve in the direction sought with a large enough effect in the signal ratio, not every such curve was filed as active; inconclusive = small, poorly fitted or top-dose-only effect, or a change in a side signal; inactive = no such curve, though single readings can be large or run the other way; the % refers to the signal ratio;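 note: cells stimulated with carbachol in lithium chloride buffer; higher means more IMPase inhibition seen as more IP1 and lower FRET ratio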
Target sequence (P97697 whole entry, looked up): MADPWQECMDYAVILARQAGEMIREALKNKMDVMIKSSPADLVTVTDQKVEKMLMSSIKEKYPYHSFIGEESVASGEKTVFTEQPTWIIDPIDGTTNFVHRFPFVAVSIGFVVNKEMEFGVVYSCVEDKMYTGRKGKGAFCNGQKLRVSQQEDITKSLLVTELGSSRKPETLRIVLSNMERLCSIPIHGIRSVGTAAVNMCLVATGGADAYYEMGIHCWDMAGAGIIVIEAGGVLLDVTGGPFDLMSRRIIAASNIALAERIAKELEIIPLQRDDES
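CHO-M1, 2000 cells/well, cultured 16–30 h; cpd up to 46 uM; carbachol (50 uM solution, stimulation buffer w/ 50 mM LiCl, pH 7.4), 30 min 37C; IP-One TR-FRET, 10 min RT; Ex 320/Em 665, 620; Hill-fit AC50.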
HPGD inh = HPGD (human) dehydrogenase inhibition; P15428; purified HPGD, NADH fluorescence kinetic, PGE2 substrate; Potency, µM, usual class: inhibitors; 150,000 tested, 4.3% active; AID 894
Target sequence (P15428 whole entry, looked up): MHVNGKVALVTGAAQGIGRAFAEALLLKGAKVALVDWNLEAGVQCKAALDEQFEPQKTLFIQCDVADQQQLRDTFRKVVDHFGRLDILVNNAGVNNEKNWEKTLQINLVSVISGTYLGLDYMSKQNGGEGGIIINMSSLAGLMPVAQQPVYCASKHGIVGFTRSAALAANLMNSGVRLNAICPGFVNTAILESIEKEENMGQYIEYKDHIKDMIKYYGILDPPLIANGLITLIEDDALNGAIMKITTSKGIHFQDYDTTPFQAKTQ
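20 nM HPGD preincubated 15 min at room temperature with compound in 50 mM Tris-HCl pH 8, 0.01% Tween 20. Started with 1 mM NAD+ and 30 uM prostaglandin E2; NADH fluorescence (360/450 nm) read 5 times over 30-s intervals, last minus first.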
HPGD inh conf = confirmation of human HPGD inhibitors; shares compounds with HPGD inh; 90 tested, 90% active; Potency, µM (series often up to 57.1 µM), hits mostly inhibitors; recombinant HPGD, NADH fluorescence, PGE2 substrate; calls by dose curve
ALDH1A1 inh-2 = Blocks ALDH1A1 NADH production, follow-up. shares compounds with ALDH1A1 inh-1. purified ALDH1A1, NADH fluorescence, propionaldehyde/NAD+. Potency, µM (titrated, usually from 57.1 µM), hits mostly inhibitors. 90 tested, 90% active; calls by dose curve
Numbers stand for hits; n = inactive; u = inconclusive; x = not tested or not shown; [ ] = dose if it differs, or a comment. An excerpt weighted towards active compounds, which were near 9% of everything screened. Unless noted, calls come from the whole dose curve; as a rule, active = well fitted inhibition curve with a large enough effect (not every such curve was filed as active); inconclusive = small, poorly fitted or top-dose-only effect, or another doubt; inactive = no such curve, though single readings can be large or run the other way.

SMILES	ALDH1A1 inh-1	IMPase cell inh	HPGD inh	HPGD inh conf	others
O=C(COC(=O)c1cc(S(=O)(=O)N2CCCCC2)ccc1N1CCOCC1)NC1CCS(=O)(=O)C1 (stereo not given)	n	x	x	x
Cc1ccc(NS(=O)(=O)c2cc(C(=O)N3CCc4ccccc4C3)ccc2Cl)cc1	n	n	n	n
CC(=O)Nc1ccc(S(=O)(=O)Oc2ccc(/C=C3\SC(N)=NC3=O)cc2)cc1	n	x	x	x
O=C(Nc1ccc(S(=O)(=O)N2CCC(C(=O)NC3CCCCC3)CC2)cc1)c1ccco1	u	n	u	x
COC/C=C/C1=CC2=CC(=O)C(C)(OC(=O)c3cnc4ccccc4n3)C(=O)C2=CN1c1ccc(CO)cc1 (stereo not given)	n[13.5 µM]	x	n	x
O=C(c1ccc(N2CCCC2=O)cc1)N1CCCCCC1	u	n	0.224µM	0.282µM
O=C(Nc1ccc(C(=O)N2CCCCC2)cc1)c1ccc(Br)cc1	14.1µM	n	0.631µM	0.355µM
Cc1c(C(=O)NN2CCN(C)CC2)cccc1[N+](=O)[O-]	n	n	n	x
O=C(NC1CCCCC1)C(c1ccc2ncccc2c1)N(Cc1ccc(F)cc1)C(=O)c1ccc2c(c1)OCCO2 (stereo not given)	u	n	n	x
O=C(c1ccc(COc2ccccc2Br)cc1)N1CCCCC1	u	n	0.0447µM	0.0891µM
O=C(NNC(=O)C1CC1c1ccccc1)c1ccccc1F (stereo not given)	n	x	x	x
Cc1ccc(C)c(Cn2nnc3c(=O)[nH]c(C(=O)NCc4ccco4)nc32)c1	n	n	0.562µM	0.316µM
CCC(=O)c1ccc(OCC(O)CN2CCN(C(c3ccccc3)c3ccccc3)CC2)cc1 (stereo not given)	n	n	n	x
Cc1ccccc1C(=O)N1CCc2ccccc2C1	u	n	0.631µM	2.51µM
CC(=O)NC1C(=O)N(CC(C)C)c2ccccc21 (stereo not given)	0.0398µM	n	n	x	ALDH1A1 inh-2=1µM
COc1ccc(S(=O)(=O)Nc2cc(Sc3ncn[nH]3)c(O)c3ccccc23)cc1	u	n	1.12µM	0.355µM
CSc1nc(N)nc(SCC(=O)c2ccccc2)c1C#N	u	n	n	x
O=C(NN=C1CCCC1)c1cccs1	n	x	u	x
CC(C)CN1C(=O)c2ccc(C(=O)Nc3nccs3)cc2C1=O	0.447µM	n	n	x	ALDH1A1 inh-2=0.316µM
CCCN1C(=O)c2ccc(C(=O)NC3CCCCC3)cc2C1=O	u	n	n	x	ALDH1A1 inh-2=0.355µM
Cn1cnnc1SCC(=O)OCN1C(=O)c2ccccc2C1=O	n	n	n	x
COc1ccc(N2CCCn3c2nc2c3c(=O)n(Cc3ccc(F)cc3)c(=O)n2C)c(OC)c1	u	n	n	x
CN(C)C(=O)c1ccc(-c2nc(Nc3ccncc3)c3ccccc3n2)cc1	n	x	0.159µM	0.112µM
CCCN1C(=O)c2ccc(C(=O)Nc3cc(C)on3)cc2C1=O	0.398µM	n	n	x	ALDH1A1 inh-2=0.794µM
COc1ccc2c(CC(=O)NCc3cccs3)coc2c1	n	x	x	x
SMILES	ALDH1A1 inh-1	IMPase cell inh	HPGD inh	HPGD inh conf	others
CCC(=O)NC1CCN(C(=S)NC)CC1	n	x	x	x
O=C(c1sc2cc([N+](=O)[O-])ccc2c1Cl)N1CCCCC1	u	x	1.12µM	0.562µM
COc1ccc(C(=O)NCC(C)(C)SCc2c(C)cc(C)cc2C)cc1	n	n	n	x
COc1ccccc1C(=O)Nc1ccc(C(=O)N2CCCC2)cc1	n	n	1.41µM	1µM
Cc1ccc(NC(=O)c2cnccn2)cc1	n	x	x	x
CCCN1C(=O)c2ccc(C(=O)Nc3nccs3)cc2C1=O	0.282µM	n	n	x	ALDH1A1 inh-2=0.398µM
O=C(O)C1CCCCC1C(=O)NCCc1c[nH]c2ccccc12 (stereo not given)	n	n	n	x
CCOc1c2ccc(C(=O)NCc3ccco3)cc2nn1CC	u	n	u	x
N#CC1=C(N)OC2=C(C(=O)CCC2)C1c1ccccc1 (stereo not given)	n	n	n	x
COc1ccc2oc(C(F)(F)C(F)(F)F)cc(=O)c2c1	u	n	u	x
CCc1nc2ccccc2n1Cc1ccccc1F	n	x	x	x
O=C(N/N=C/c1cccs1)c1cc(-c2ccncc2)nc2ccccc12	u	x	n	x
CC1CCN(C(=O)CCc2ccc(Oc3cc([N+](=O)[O-])cc([N+](=O)[O-])c3)cc2)CC1	u	x	1µM	0.891µM
COc1ccc(CNc2cc(-c3ccccc3OC)ncn2)c(OC)c1	n	x	x	x
CCc1ccc(S(=O)(=O)N(C(C)=O)c2ccc3oc4c(c3c2)CCCC4)cc1	x	n	x	x
COc1ccccc1NC(=O)c1sc2nc(Cc3ccccc3)cc(C(F)(F)F)c2c1N	n	n	n	n
CC(C)Oc1ccc(C(=O)/C(=C\c2cccs2)c2nc3ccccc3o2)cc1	u	x	n	x
Cc1nc(N2CCOCC2)nc(N2CCCC2)c1[N+](=O)[O-]	u	x	n	x
Cc1ccc(NC(=O)c2sccc2SCc2cccc(C(F)(F)F)c2)cc1	n	n	n	x
COc1ccc(NC(=O)N2CC[C@@]3(CCCN(C(=O)c4csnn4)C3)C2)cc1	u	x	n	x
O=C(C1CCCN(S(=O)(=O)c2cnc[nH]2)C1)N1CC(=O)N(CCc2ccccc2)C(=O)C1 (stereo not given)	n	n	n	x
Cc1cccc(C)c1OCC(=O)Nc1ccccc1C(F)(F)F	n	x	x	x
C[C@]1(c2ccccc2)O[C@@H]2C[C@@H]3[C@@H]4CCC5=CC(=O)C=C[C@@]5(C)[C@]4(F)[C@H](O)C[C@]3(C)[C@@]2(C(=O)CO)O1	n[13.5 µM]	x	n	x
O=C(CCN1C(=O)c2ccccc2S1(=O)=O)Nc1ccccc1	n	x	x	x
C/C=C/c1ccc(OC(C)[C@@H](O)c2ccc(O)c(OC)c2)c(OC)c1 (stereo not given in full)	u	x	n	x
SMILES	ALDH1A1 inh-1	IMPase cell inh	HPGD inh	HPGD inh conf	others
C/C=C(\C)C(=O)C[Si](C)(C)c1ccccc1	n	x	n	x
O=C(CSc1n[nH]c(-c2ccccc2)n1)Nc1ncc(Br)cc1Br	n	n	0.794µM	1.41µM
O=C(CCc1ccc(Oc2cc([N+](=O)[O-])cc([N+](=O)[O-])c2)cc1)NC1CCCC1	n	x	15.8µM	5.01µM
O=C(CCSc1nc(-c2ccco2)cc(C(F)(F)F)n1)Nc1cccc(O)c1	x	n	x	x
C=CCn1c(SC)nnc1C1COc2ccccc2O1 (stereo not given)	n	x	x	x
NC(=O)C1CCN(c2ncnc3c(-c4ccccc4)nsc23)CC1	n	n	n	x
COc1ccc(S(=O)(=O)Nc2ccc(O)c(Sc3ncn[nH]3)c2)cc1	n	n	n	x
CCCCCCC/C=C/C1=CC2(C)CC1(C)C(CCCCCCC)CC2=O (stereo not given)	n[13.5 µM]	x	x	x
CC(Sc1ncnc2ccccc12)C(=O)Nc1ccc2c(c1)OCCO2 (stereo not given)	u	n	n	x
CC1CCCN(C(=O)c2sc3cc([N+](=O)[O-])ccc3c2Cl)C1 (stereo not given)	5.62µM	n	0.447µM	0.501µM
O=C1ON=C(c2ccccc2)/C1=C/c1ccc(-c2ccccc2[N+](=O)[O-])o1	10µM	x	1.58µM	0.447µM
CCN(CC(=O)NCc1cccs1)c1ccc(S(=O)(=O)N2CCOCC2)cn1	u	n	n	x
